Only some compounds are listed: those with a hit (about 7.5% of all), similar ones and a draw of the others.
SMN2 splice up = SMN2 splice variant enhancement; HEK293 SMN2-luciferase splicing reporter, luminescence, 30-36 h; Potency, µM (highest dose often 46.1 µM), for the others: at the highest dose activity change, positive = activation, hits mostly activators; 2.8% of 210,000 active; AID 1458; also: % of control where 0% means no effect; nearly all actives have a fitted effect of over 55% in size
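HEK293 cells carry an SMN2 […]–luciferase reporter in which exon 7 inclusion puts luciferase in frame. Cells were plated 10-12 h before compound addition, then incubated 30-36 h at 37C. ONE-Glo luminescence was read; sodium butyrate at 4.5 mM final served as control.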
NPC1 prom act = activates the NPC1 promoter. Huh7 NPC1 promoter luciferase reporter, 24 h. Potency, µM (titrated, usually from 9.22 µM), for inactives: top-dose activation, most hits filed as activators. 2.4% of 320,000 active. AID 485313; also: % of control where 0% means no effect; nearly all actives have a fitted effect of over 60% in size
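Compounds in DMSO were transferred onto Huh7 NPC1-luciferase reporter cells pre-incubated 2 h; after 24 h at 37 °C, Amplite reagent was dispensed and luminescence recorded 10 min later.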
FLuc counter = inhibits or activates purified firefly luciferase, miR-21 counter-screen | purified FLuc, Km substrates, luminescence inhibition | Potency, µM (doses to about 57.5 µM), inactives show at the top dose activity change, negative = inhibition, hits mostly inhibitors | 6.9% of 360,000 active;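 also: plate controls were vehicle for no effect and reference inhibitor for full effect; nearly all actives have a fitted effect of over 55% in size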
Target sequence (P08659 whole entry, looked up): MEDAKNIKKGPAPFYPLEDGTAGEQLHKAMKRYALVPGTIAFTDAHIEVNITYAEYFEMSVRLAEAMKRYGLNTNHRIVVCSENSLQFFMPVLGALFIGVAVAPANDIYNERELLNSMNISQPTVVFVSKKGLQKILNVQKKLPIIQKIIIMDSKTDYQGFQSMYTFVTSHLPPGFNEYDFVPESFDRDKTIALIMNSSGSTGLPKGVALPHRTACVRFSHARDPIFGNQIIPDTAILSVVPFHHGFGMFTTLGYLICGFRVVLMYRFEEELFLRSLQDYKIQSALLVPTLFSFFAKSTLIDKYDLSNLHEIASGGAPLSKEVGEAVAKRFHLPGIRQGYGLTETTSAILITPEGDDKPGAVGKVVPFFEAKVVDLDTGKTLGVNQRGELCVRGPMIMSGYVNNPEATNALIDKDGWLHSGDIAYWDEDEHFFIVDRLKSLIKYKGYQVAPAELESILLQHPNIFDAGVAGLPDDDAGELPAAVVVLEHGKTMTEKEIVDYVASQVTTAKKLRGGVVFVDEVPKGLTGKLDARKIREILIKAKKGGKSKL
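Purified P. pyralis luciferase (10nM final) with 10uM D-luciferin and 10uM ATP (Km levels) in 50mM Tris acetate pH 7.5, 10mM Mg acetate, 0.01% Tween-20, 0.05% BSA; qHTS 6-point titration, ~60 µM downward; luminescence read.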
Rab9 promoter act = activates the Rab9 promoter; Huh7 Rab9 promoter-luciferase reporter, luminescence, 24 h; Potency, µM (titrated, usually from 9.22 µM), inactives show top-dose activation, negative = inhibition, hits mostly activators; 2.8% of 320,000 active; AID 485297; also: % of control where 0% means no effect; nearly all actives have a fitted effect of over 60% in size
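Cells were plated at 1500 per well in reduced-serum medium with 10% FBS and left 2 h. Compound in DMSO was then added for 24 h at 37 °C. Reporter signal was read by luminescence after 10 min with luciferase detection reagent.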
ELG1 genotox = genotoxicity induction in ELG1-luciferase HEK293T cells. Potency, µM (series often up to 46 µM), without a hit: at the highest dose activity change, positive = activation, hits mostly activators. AID 504466. HEK293T ELG1-luciferase reporter, luminescence, 16 h. 1.3% of 330,000 active; also: % of control where 0% means no effect; nearly all actives have a fitted effect of over 60% in size
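Step 1: seed 2,000 HEK293T ELG1-luciferase cells per well. Step 2: add compound or DMSO, incubate 16 hr at 37 °C. Step 3: ONE-Glo, 30 min at room temperature, read luminescence.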
An asterisk follows results filed as active; ? = inconclusive; . = no result shown; [ ] = dose if it differs, or a comment. Calls follow the shape of the dose curve; as a rule, active = well fitted curve in the direction sought with a large enough effect; inconclusive = small, poorly fitted or top-dose-only effect, or another doubt; inactive = no such curve, though single readings can be large; an effect the other way counts as inactive or inconclusive. Potency is read from the fitted curve at half-maximal effect.

SMILES	SMN2 splice up	NPC1 prom act	FLuc counter	Rab9 promoter act	ELG1 genotox
COc1cc(NC(=O)c2cccs2)c(C(=O)OCC(=O)c2cc(C)n(-c3ccccc3)c2C)cc1OC	12.8%	-17.0%	5.36µM*	-20.4%	-6.6%
CC(C)N(Cc1cc2ccccc2[nH]c1=O)C(=O)c1cccnc1	6.7%	-2.5%	6.2%	7.1%	-1.5%
COc1ccc(-c2cc3nc4n(c(=O)c3s2)CCC4)cc1	0.631µM*	0.447µM*	0.601µM*	0.501µM*	0.13µM*
CCOc1ccc(NC(=O)C2CCN(S(=O)(=O)c3c(C)noc3/C=C/c3cccs3)CC2)cc1	-5.3%	.	-4.3%	.	.
O=C(CSc1ncnc2ccccc12)c1ccc2c(c1)OCCO2	.	?	3.38µM*	2.82µM*	?
O=C(Nc1ccccn1)c1ccc(-c2ccccc2)cc1	.	0.1µM*	0.213µM*	0.0891µM*	?
O=C(NCCc1ccccc1Cl)c1cc2ccccn2n1	.	.	12µM*	.	.
Oc1ccc(Nc2ncnc3c2oc2ccccc23)cc1	.	?	15.1µM*	?	?
CCOC(=O)c1sc(Nc2nc3cc4c(cc3s2)OCO4)cc1C	?	?	2.69µM*	?	1.7%
O=C(Nc1nccs1)c1cc(Cl)nc2ccccc12	.	-4.3%	-3.8%	0.6%	-4.1%
Cc1nnc(SCC(=O)c2c(N)n(C)c(=O)n(C)c2=O)n1Cc1ccccc1	-6.2%	3.2%	2.1%	-2.0%	-4.8%
CCOC(=O)c1[nH]c(C)c(C(=O)OCc2ccc(C)cc2)c1C	.	-4.6%	1.1%	-0.3%	-0.3%
Cc1ccc(S(=O)(=O)NC(=O)Nc2c(C)n(C)n(-c3ccccc3)c2=O)cc1	-8.2%	3.9%	2.4%	-1.3%	-1.3%
CN(C)c1ccc(N=Nc2ccc(S(N)(=O)=O)cc2)cc1	.	1µM*	2.69µM*	2.82µM*	20.6µM*
Cc1nnc(SCC(=O)Nc2cc(C(F)(F)F)ccc2Cl)n1C	.	-3.4%	7.2%	0.9%	10.2%
CC(NC(=O)c1ccco1)C(=O)OC(C)C(=O)NCc1ccccc1 (centres undefined)	0.2%	-2.9%	-0.8%	-1.4%	1.9%
O=C(NC(=S)Nc1ccccc1Cl)c1csnn1	7.3%	5.2%	13.5µM*	2.9%	2.3%
COCc1cc(=O)n2[nH]c(-c3ccccc3)cc2n1	11.5%	16.2%	19µM*	22.0%	?
Cc1ccc(N/C=C/c2onc(C)c2[N+](=O)[O-])cc1	.	2.51µM*	0.601µM*	0.631µM*	1.3µM*
O=C(Nc1ccc(NC(=O)C2CC2)cc1)c1cccs1	.	3.55µM*	13.5µM*	1.26µM*	?
Fc1ccc(CSc2nncn2NC/C=C/c2ccccc2)cc1	-13.7%	1.0%	3.2%	-0.8%	-7.4%
Oc1ccccc1-c1nc(/C=C/c2ccccc2Cl)nn1-c1ccccc1	1.5%	.	6.01µM*	.	.
Fc1cc(Cl)c(OCc2noc(-c3ccsc3)n2)c(Cl)c1	.	?	?	3.16µM*	7.3%
COc1ccccc1CNc1ncncc1-c1cccc(C#N)c1	-4.4%	.	.	.	.
O=C(O)CC(C(=O)O)N1C(=O)/C(=C/C=C/c2ccco2)SC1=S (centres undefined)	.	-1.5%	12µM*	0.3%	-1.3%
SMILES	SMN2 splice up	NPC1 prom act	FLuc counter	Rab9 promoter act	ELG1 genotox
COc1cc2c(cc1NC(=O)COc1cc(C)cc(C)c1)oc1ccccc12	2.8%	.	-0.3%	.	.
c1cncc(-c2nc(-c3cccs3)cs2)c1	-3.9%	28.6%	26.9µM*	18.6%	13.8%
C=CCN(c1ccccc1C(=O)O)S(=O)(=O)/C=C/c1ccccc1	1.1%	-1.9%	-4.5%	-4.4%	-1.4%
COc1ccc2[nH]c(C)c(C(=O)CN3CCN(C(=O)c4ccco4)CC3)c2c1	.	-6.6%	4.1%	-9.1%	0.2%
O=C(NCc1cccnc1)C12CC3CC(CC(Cl)(C3)C1)C2	.	17.8%	?	17.5%	?
N#Cc1ccccc1COC(=O)c1cccnc1N	-9.0%	-0.4%	-10.8%	-2.2%	-6.1%
COc1ccccc1C(=O)NCCC(=O)NCC(c1ccccc1)N(C)C (centres undefined)	.	2.2%	13.5µM*	-2.0%	6.3%
CCCCCCSc1ccc([C@H]2N[C@@](CC(C)C)(C(=O)OC)[C@H]3C(=O)N(C)C(=O)[C@@H]23)cc1	.	-5.1%	-2.4%	-0.1%	-2.9%

Screening results from PubChem.
